Assay outcomes from PubChem.
KB-V1 MDR tox = kills drug-selected multidrug resistant KB-V1 cells; KB-V1 MDR cells viability, CellTiter-Glo, 72 h; Potency, µM (doses to about 46.1 µM), actives largely listed as cytotoxic; 3.4% of 400,000 active; further: nearly all actives have a fitted effect of over 60% in size
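Cells of the MDR subline KB-V1 are plated, dosed with compound at multiple concentrations, and incubated 72 h at 37 degrees C; CellTiter-Glo is then added and luminescence read after 10 min.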
S2 tox = reduces viability in counter-screen for ATXN expression inhibitors; S2 cells (HEK-293 line with an ATXN2-luciferase reporter) viability, CellTiter-Fluor protease fluorescence, 24 h; Potency, µM (highest dose often 56.7 µM), hits mostly cytotoxic; 0.49% of 400,000 active; further: nearly all actives have a fitted effect of over 40% in size
HT1080-NT tox = kills 2HG-producing HT-1080-NT fibrosarcoma cells; HT-1080-NT fibrosarcoma viability, CellTiter-Glo ATP luminescence, 48 h; Potency, µM (highest dose often 46.1 µM), actives largely listed as cytotoxic; 1.6% of 360,000 active;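 further: NT is the 2HG producing partner of a matched IDH1 knockdown line; nearly all actives have a fitted effect of over 55% in size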
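Viability by CellTiter-Glo luminescence after 48 h compound exposure at 37C of HT-1080-NT cells (750/well, RPMI, 5% FBS). % activity scaled between DMSO wells and medium-only wells, then curve-fitted and categorized by curve class.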
KB-3-1 tox = KB-3-1 parental cell cytotoxicity. KB-3-1 viability, CellTiter-Glo ATP luminescence, 72 h. Potency, µM (titrated, usually from 46.1 µM), usual class: cytotoxic. 1.4% of 400,000 active. AID 1347075; further: nearly all actives have a fitted effect of over 60% in size
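Cytotoxicity measured as CellTiter-Glo luminescence after 72 h at 37 C. Compound titrations were pinned onto drug-naive KB-3-1 parental adenocarcinoma cells grown in DMEM with 10% FBS, and normalized data fitted to concentration-response curves.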
HT1080 IDH1KD tx = kills HT-1080 cells with IDH1 knockdown. HT-1080 IDH1 knockdown viability, ATP luminescence, 48 h. Potency, µM (series often up to 46.1 µM), hits mostly cytotoxic. 2% of 360,000 active. AID 686971
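Cytotoxicity counter-line: IDH1KD HT-1080, 48 h, CellTiter-Glo. Curves classed by r2, magnitude and activity.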
ATXN2 expr inh = inhibitors of ATXN2 expression | HEK-293 ATXN2-luciferase reporter, luminescence, 24 h | Potency, µM (titrated, usually from 57 µM), hits mostly inhibitors | 0.72% of 360,000 active | AID 1745845; further: nearly all actives have a fitted effect of over 55% in size
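qHTS (up to 57 uM final) was run with 24 h compound exposure of reporter cells at 37 °C. Each well was multiplexed: SteadyGlo luminescence measured ATXN2-luciferase expression after a fluorogenic Gly-Phe-AFC viability readout (25 uM final).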
Hits are given with their value; . = inactive; ? = inconclusive; / = no result shown; [ ] = dose if it differs, or a comment. Sampled rows, rich in hits. Any-hit rate of the full collection: about 6.2%. The call rests on the fitted dose curve; in most records, active means well fitted curve in the direction sought with a large enough effect; inconclusive means small, poorly fitted or top-dose-only effect, or another doubt; inactive means no such curve, though single readings can be large; an effect the other way counts as inactive or inconclusive.

SMILES	KB-V1 MDR tox	S2 tox	HT1080-NT tox	KB-3-1 tox	HT1080 IDH1KD tx	ATXN2 expr inh
O=C(N/C(=C/c1ccco1)C(=O)N1CCCCCC1)c1cccs1	21µM	.	.	.	?	.
C/C(=N\NC(=O)C(=O)Nc1cc(Cl)ccc1Cl)c1ccncc1	.	.	.	.	.	.
COc1ccc(N2CC(C(=O)N/N=C/c3ccc(C)cc3)CC2=O)cc1 (stereo not drawn)	1.5µM	?	3.3µM	1.8µM	2.3µM	?
CC1(c2ccccc2)CC(C)(C)N(C(=O)CSc2nnc(N)s2)c2ccccc21 (stereo not drawn)	16.4µM	?	.	.	.	?
CC[n+]1c(/C=C/C=C/N(C(C)=O)c2ccccc2)sc2ccccc21	?	/	?	16.4µM	?	?
Cc1ccc(N2C(=O)CS/C2=C(\C(Cl)=C(Cl)Cl)[N+](=O)[O-])cc1	.	.	.	.	.	.
CCOC(=O)c1c(S(=O)(=O)N2CCCC(C(=O)N3CCN(c4cc(C)ccc4C)CC3)C2)c(C)n(C)c1C (stereo not drawn)	?	.	/	.	/	.
COc1ccc(CN2CCOc3c(cc(-c4cccc(OC)n4)cc3OC)C2)c(O)c1	/	.	/	/	/	/
Cc1cccc(-n2cnc3cc(C(=O)N4CCc5ccccc54)ccc32)c1	13µM	.	.	.	.	.
CCN(CC)S(=O)(=O)c1ccc(Cl)c(C(=O)Nc2ccc(Cl)cc2[N+](=O)[O-])c1	4.1µM	?	.	.	.	.
O=C(c1ccc2nc(-c3ccco3)c(-c3ccco3)nc2c1)N1CCN(c2ccccc2)CC1	23.1µM	?	.	.	?	?
O=C(CN1CCc2ccccc2C1)N1CCN(S(=O)(=O)c2ccccc2)CC1	?	.	.	.	.	.
O=C(NCC1CCCO1)c1ccc(NC(=O)c2cccc(Cl)c2)cc1 (stereo not drawn)	?	.	.	.	.	/
CCCCCOc1ccc(C2SC(=O)NC2=O)cc1OCC (stereo not drawn)	/	.	/	/	/	.
COCCn1c(=O)[nH]c(=O)c2c1nc(-c1ccc(-c3ccc(Cl)cc3[N+](=O)[O-])o1)n2Cc1ccccc1	23µM	.	?	?	?	.
Cn1c(=O)n(C)c2cc(N3CCCCC3)c(NC(=O)Nc3ccc(Br)cc3)cc21	?	.	/	.	/	.
CNC[C@@H]1OCc2ccccc2-c2c(n(C)c3ccccc23)C(=O)N([C@H](C)CO)C[C@H]1C	.	32µM	?	.	.	?
COc1ccc(C(=O)Oc2cccc(Nc3ncnc4ccccc34)c2)cc1OC	18µM	.	.	?	.	.
Cc1cccc(-c2cc(NC=O)c3ncc(-c4cccc(C(=O)N(C)C)c4)n3c2)c1	?	?	?	.	.	.
Cc1cc(C(F)(F)F)n(-c2nc(C(=O)NN)cs2)n1	.	.	.	.	.	.
COc1ccc(OC)c(CN2CCN(C(=O)c3cccc(S(=O)(=O)Nc4ccc(F)cc4)c3)CC2)c1	15µM	.	.	?	.	.
Cc1ccccc1Cc1c(C)nc2c(C(=O)N3CCN(Cc4ccc5c(c4)OCO5)CC3)cnn2c1C	8.2µM	.	.	.	?	.
CCOCCCN(CCC#N)S(=O)(=O)c1ccc(S(=O)(=O)N2CCCC2)cc1	26µM	.	.	.	.	.
CCOC(=O)c1ccccc1OC(=O)CS(=O)c1ccccc1[N+](=O)[O-] (stereo not drawn)	.	.	.	.	.	.
O=C(Nc1ccncc1)c1cc(-c2cccc(Br)c2)nc2ccccc12	?	?	?	21µM	?	?
SMILES	KB-V1 MDR tox	S2 tox	HT1080-NT tox	KB-3-1 tox	HT1080 IDH1KD tx	ATXN2 expr inh
Cc1cc(C)n(-c2cccc(C(=O)NCC3Cc4cccc(-c5cccnc5)c4O3)c2)n1 (stereo not drawn)	/	.	/	/	/	/
O=C(NC[C@H](O)CO)c1ccncc1Nc1ccc(I)cc1F	/	/	/	/	/	.
COCCN(CC(=O)Nc1cccc(C)c1C)C(=O)c1cc2c(s1)CCC2	7.3µM	.	.	.	.	.
CC(C)=NNc1ncnc2nc[nH]c12	7.3µM	.	.	?	?	.
CN(C)c1ccc(C=Cc2ccnc3ccccc23)cc1N	.	.	23µM	?	?	?
O=C(O)CC/C(=N\Nc1ccc([N+](=O)[O-])cc1)c1ccccc1	.	.	.	.	.	.
NCC(O)COCCC12CC3CC(CC(C3)C1)C2 (stereo not drawn)	.	.	.	.	.	.
COc1ccc(NC(=O)CC2C(=O)N(CCc3ccccc3)C(=S)N2Cc2cccnc2)cc1 (stereo not drawn)	15µM	?	.	.	?	?
Cc1ccc(S(=O)(=O)CCC(=O)NCCN2C(=O)S/C(=C\c3ccccc3)C2=O)cc1	12µM	?	.	.	.	.
COc1ccc(NC(=O)C2C(c3ccc4c(c3)OCO4)=Nc3ccccc3N2C(C)=O)cc1 (stereo not drawn)	.	/	.	.	.	/
CC(=O)c1c(C)[nH]c(C(=O)CSc2nnc(-c3cccs3)n2Cc2ccccc2)c1C	5.8µM	.	.	.	.	.
CCCN1C(=O)CC(=O)N=C1SCC(=O)Nc1ccccc1F	.	.	.	.	.	/
COc1ccc(-n2c(CCc3ccccc3)nnc2SCC(=O)c2ccccc2)cc1	9.2µM	.	.	?	.	.
CC(=O)C1=CCC(c2cccc3ccccc23)N(S(=O)(=O)c2ccc(C)cc2)C1 (stereo not drawn)	10µM	.	?	?	?	.
Oc1ccc(NC(=S)N=Nc2c(O)[nH]c3ccccc23)cc1	.	?	.	.	.	.[11.3 µM]
CCOC(=O)/C(C#N)=C\c1cccnc1	.	.	.	.	.	.
Cc1ccccc1C(=O)N1CCc2c(cnc(C)c2CNC(=O)CN2CCCCC2)C1	/	.	/	/	/	/
CC(C)C[C@H]1CNC(=S)N1CC1CCCN1C[C@H](Cc1ccccc1)N1C[C@H](Cc2ccc(O)cc2)N(CC2CCCCCC2)C1=S (stereo partly drawn)	?	.	.	?	?	.
Nc1ccc(Oc2cccc(Oc3ccc(N)cc3)c2)cc1	.	.	.	.	.	1.8µM
Cc1cccc(Cn2c(=O)n(CCCC(=O)NCc3ccco3)c(=O)c3ccccc32)c1	15µM	?	?	9.2µM	?	.
COc1ccc2c(c1)C1=NN(/C(C)=C/C(C)=O)C(c3ccc(F)cc3)C1CC2 (stereo not drawn)	20.6µM	.	.	.	.	.
CCc1nn(CC(=O)NCCc2ccc(Cl)cc2)c(=O)c2cc3c(OC)cccc3n12	?	.	/	.	/	.
Cc1ccc(S(=O)(=O)CC2CSc3nc(N)cc(=O)n32)cc1 (stereo not drawn)	.	.	.	.	.	.
CC(=O)Nc1cccc(NC(=O)c2c(-c3ccccc3Cl)noc2C)c1	16µM	.	.	.	.	.
